From ChEMBL document CHEMBL1961873, “Compounds: GSK PKIS; Assays: Nanosyn kinase panel” (2012)

Experiments:
[1] = molecular target: T1, Mitogen-activated protein kinase 12 (Homo sapiens) (UniProt P53778); conditions: at 1 µM;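 further: values are averaged p38gamma kinase inhibition readings, compounds tested at 1 µM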
T1 sequence (whole entry): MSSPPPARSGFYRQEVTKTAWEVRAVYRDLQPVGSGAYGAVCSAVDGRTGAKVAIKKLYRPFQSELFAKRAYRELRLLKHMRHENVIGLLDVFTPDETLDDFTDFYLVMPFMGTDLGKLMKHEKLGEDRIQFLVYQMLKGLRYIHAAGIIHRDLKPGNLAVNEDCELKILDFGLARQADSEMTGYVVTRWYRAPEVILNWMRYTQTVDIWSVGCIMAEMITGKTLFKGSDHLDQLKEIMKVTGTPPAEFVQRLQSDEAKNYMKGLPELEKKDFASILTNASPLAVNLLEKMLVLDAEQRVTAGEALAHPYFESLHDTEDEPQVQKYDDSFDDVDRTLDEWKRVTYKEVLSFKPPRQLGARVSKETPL

[2] = molecular target: SRSF protein kinase 1 (Homo sapiens) (UniProt Q96SB4); conditions: at 0.1 µM
[3] = molecular target: SRSF protein kinase 1 (Homo sapiens) (UniProt Q96SB4); conditions: at 1 µM
[4] = molecular target: Phosphatidylinositol 4,5-bisphosphate 3-kinase catalytic subunit alpha isoform (Homo sapiens) (UniProt P42336); conditions: at 0.1 µM
[5] = molecular target: Phosphatidylinositol 4,5-bisphosphate 3-kinase catalytic subunit alpha isoform (Homo sapiens) (UniProt P42336); conditions: at 1 µM
[6] = molecular target: T2, Phosphatidylinositol 4,5-bisphosphate 3-kinase catalytic subunit delta isoform (Homo sapiens) (UniProt O00329); conditions: at 0.1 µM
T2 sequence (whole entry): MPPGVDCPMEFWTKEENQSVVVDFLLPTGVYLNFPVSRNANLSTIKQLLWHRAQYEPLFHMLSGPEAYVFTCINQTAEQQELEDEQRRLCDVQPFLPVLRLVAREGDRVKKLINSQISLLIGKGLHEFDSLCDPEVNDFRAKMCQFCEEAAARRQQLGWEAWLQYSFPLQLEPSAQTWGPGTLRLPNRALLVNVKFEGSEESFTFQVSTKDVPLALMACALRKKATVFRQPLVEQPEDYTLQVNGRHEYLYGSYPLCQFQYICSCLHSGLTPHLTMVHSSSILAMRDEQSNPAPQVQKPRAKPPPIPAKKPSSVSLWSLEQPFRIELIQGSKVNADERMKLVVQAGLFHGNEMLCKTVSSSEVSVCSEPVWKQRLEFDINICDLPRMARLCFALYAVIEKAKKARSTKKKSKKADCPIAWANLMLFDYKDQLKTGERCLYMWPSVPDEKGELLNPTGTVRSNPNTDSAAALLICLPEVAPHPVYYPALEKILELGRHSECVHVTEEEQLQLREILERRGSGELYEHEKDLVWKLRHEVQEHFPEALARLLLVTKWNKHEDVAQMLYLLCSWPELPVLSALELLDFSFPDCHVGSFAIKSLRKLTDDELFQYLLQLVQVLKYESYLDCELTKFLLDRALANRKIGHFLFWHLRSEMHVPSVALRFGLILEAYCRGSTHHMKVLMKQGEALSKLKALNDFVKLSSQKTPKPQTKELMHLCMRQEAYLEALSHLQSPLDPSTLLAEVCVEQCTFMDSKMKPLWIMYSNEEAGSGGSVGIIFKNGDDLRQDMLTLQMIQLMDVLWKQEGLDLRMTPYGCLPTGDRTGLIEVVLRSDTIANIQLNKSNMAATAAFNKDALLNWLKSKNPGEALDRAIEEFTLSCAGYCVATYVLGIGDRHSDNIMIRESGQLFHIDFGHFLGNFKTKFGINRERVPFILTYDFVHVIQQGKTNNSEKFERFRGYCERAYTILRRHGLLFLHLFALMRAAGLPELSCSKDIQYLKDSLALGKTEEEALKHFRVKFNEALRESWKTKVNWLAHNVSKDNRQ

[7] = molecular target: T2, Phosphatidylinositol 4,5-bisphosphate 3-kinase catalytic subunit delta isoform (Homo sapiens); conditions: at 1 µM
[8] = molecular target: Phosphatidylinositol 4-kinase beta (Homo sapiens) (UniProt Q9UBF8); conditions: at 0.1 µM
[9] = molecular target: Phosphatidylinositol 4-kinase beta (Homo sapiens) (UniProt Q9UBF8); conditions: at 1 µM
[10] = molecular target: Sphingosine kinase 1 (Homo sapiens) (UniProt Q9NYA1); conditions: at 0.1 µM
[11] = molecular target: Sphingosine kinase 1 (Homo sapiens) (UniProt Q9NYA1); conditions: at 1 µM
[12] = molecular target: T3, Sphingosine kinase 2 (Homo sapiens) (UniProt Q9NRA0); conditions: at 0.1 µM
T3 sequence (whole entry): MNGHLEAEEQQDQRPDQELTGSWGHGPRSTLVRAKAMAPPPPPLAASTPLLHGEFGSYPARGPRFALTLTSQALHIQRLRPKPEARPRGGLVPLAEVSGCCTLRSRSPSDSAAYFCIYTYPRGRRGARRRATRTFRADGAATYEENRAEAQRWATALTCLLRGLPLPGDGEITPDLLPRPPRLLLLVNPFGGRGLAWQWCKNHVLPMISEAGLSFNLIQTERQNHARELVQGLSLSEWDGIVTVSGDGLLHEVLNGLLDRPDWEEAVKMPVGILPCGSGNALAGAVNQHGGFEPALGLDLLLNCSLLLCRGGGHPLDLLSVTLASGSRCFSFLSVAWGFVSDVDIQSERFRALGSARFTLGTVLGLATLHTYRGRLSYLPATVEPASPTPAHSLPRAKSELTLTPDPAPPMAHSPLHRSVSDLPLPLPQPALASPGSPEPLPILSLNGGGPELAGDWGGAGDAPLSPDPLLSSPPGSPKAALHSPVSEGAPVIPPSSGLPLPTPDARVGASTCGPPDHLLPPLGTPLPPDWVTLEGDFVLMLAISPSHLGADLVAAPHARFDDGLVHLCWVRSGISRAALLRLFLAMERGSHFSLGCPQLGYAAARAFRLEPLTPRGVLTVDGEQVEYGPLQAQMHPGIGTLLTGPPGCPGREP

[13] = molecular target: T3, Sphingosine kinase 2 (Homo sapiens); conditions: at 1 µM
[14] = molecular target: Casein kinase II subunit alpha (Homo sapiens) (UniProt P68400); conditions: at 0.1 µM
[15] = molecular target: Casein kinase II subunit alpha (Homo sapiens) (UniProt P68400); conditions: at 1 µM
[16] = molecular target: T4, Inhibitor of nuclear factor kappa-B kinase subunit alpha (Homo sapiens) (UniProt O15111); conditions: at 0.1 µM
T4 sequence (whole entry): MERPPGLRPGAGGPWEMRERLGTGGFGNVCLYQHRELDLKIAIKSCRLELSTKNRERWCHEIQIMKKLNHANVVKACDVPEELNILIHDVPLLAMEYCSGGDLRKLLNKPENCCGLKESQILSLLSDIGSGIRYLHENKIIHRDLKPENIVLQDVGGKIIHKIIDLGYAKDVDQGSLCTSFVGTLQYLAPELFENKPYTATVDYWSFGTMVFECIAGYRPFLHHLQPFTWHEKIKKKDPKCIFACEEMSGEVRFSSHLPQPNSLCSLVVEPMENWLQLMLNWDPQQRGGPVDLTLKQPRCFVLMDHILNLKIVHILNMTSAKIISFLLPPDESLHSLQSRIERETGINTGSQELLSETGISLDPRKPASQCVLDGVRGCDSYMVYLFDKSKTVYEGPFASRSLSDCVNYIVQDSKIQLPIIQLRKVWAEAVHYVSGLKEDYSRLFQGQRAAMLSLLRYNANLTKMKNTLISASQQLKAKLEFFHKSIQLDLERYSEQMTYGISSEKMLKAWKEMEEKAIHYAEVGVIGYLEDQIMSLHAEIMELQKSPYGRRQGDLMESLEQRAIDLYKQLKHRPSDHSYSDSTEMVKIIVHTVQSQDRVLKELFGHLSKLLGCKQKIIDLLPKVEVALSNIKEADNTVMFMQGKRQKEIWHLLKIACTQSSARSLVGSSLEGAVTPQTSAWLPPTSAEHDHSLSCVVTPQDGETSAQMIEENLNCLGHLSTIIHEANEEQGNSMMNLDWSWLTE

[17] = molecular target: T4, Inhibitor of nuclear factor kappa-B kinase subunit alpha (Homo sapiens); conditions: at 1 µM
[18] = molecular target: T5, Inhibitor of nuclear factor kappa-B kinase subunit beta (Homo sapiens) (UniProt O14920); conditions: at 0.1 µM
T5 sequence (whole entry): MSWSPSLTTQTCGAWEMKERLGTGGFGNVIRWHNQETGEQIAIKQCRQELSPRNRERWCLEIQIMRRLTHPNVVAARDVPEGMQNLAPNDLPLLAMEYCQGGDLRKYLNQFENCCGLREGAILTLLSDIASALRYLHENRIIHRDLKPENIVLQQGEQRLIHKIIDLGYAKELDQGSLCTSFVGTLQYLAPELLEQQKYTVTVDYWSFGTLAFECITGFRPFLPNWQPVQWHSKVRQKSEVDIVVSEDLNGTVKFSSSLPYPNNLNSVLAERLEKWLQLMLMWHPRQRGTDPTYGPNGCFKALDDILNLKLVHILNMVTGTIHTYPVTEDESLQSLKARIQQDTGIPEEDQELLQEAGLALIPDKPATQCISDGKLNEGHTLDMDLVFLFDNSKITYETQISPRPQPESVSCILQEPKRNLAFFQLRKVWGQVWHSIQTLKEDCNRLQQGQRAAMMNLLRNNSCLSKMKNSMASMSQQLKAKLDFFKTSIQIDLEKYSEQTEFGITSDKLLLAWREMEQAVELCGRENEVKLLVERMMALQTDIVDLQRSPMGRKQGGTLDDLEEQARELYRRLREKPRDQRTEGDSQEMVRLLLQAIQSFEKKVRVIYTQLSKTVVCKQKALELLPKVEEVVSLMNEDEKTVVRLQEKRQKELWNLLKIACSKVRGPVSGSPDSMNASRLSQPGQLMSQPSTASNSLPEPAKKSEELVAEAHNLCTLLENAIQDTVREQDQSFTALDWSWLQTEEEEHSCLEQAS

[19] = molecular target: T5, Inhibitor of nuclear factor kappa-B kinase subunit beta (Homo sapiens); conditions: at 1 µM
[20] = molecular target: T6, Inhibitor of nuclear factor kappa-B kinase subunit epsilon (Homo sapiens) (UniProt Q14164); conditions: at 0.1 µM;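 further: mean inhibition of IKKε reported, from the GSK PKIS dataset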
T6 sequence (whole entry): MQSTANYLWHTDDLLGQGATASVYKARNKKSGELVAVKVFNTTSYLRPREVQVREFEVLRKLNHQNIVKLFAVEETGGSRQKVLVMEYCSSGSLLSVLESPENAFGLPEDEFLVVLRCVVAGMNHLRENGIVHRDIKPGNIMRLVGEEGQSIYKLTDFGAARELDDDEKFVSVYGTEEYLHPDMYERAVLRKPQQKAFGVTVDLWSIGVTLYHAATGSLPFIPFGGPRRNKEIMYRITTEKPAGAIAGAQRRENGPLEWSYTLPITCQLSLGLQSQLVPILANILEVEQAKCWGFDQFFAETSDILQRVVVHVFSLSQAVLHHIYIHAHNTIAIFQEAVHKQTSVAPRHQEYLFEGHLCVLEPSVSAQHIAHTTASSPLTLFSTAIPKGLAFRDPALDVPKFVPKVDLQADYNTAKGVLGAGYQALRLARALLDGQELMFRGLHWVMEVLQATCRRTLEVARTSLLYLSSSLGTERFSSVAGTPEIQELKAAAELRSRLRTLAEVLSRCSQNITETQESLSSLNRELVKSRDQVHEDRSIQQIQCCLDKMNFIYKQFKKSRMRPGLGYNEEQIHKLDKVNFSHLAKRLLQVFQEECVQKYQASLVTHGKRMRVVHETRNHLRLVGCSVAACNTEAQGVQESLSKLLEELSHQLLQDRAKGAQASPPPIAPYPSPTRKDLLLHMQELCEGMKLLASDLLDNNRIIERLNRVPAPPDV

Casein kinase II subunit alpha (Homo sapiens), sequence (P68400 whole entry, looked up): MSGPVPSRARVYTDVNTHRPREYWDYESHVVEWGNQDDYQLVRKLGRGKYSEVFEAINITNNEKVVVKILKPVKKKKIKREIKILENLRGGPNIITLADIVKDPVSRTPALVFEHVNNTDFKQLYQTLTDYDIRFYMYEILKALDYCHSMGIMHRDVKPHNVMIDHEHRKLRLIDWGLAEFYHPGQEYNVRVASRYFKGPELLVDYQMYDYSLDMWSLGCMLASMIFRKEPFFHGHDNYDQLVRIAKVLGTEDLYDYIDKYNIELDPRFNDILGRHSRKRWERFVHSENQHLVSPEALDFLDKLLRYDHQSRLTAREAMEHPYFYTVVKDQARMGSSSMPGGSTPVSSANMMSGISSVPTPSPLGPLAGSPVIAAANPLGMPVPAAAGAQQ
Phosphatidylinositol 4,5-bisphosphate 3-kinase catalytic subunit alpha isoform (Homo sapiens), sequence (P42336 whole entry, canonical isoform): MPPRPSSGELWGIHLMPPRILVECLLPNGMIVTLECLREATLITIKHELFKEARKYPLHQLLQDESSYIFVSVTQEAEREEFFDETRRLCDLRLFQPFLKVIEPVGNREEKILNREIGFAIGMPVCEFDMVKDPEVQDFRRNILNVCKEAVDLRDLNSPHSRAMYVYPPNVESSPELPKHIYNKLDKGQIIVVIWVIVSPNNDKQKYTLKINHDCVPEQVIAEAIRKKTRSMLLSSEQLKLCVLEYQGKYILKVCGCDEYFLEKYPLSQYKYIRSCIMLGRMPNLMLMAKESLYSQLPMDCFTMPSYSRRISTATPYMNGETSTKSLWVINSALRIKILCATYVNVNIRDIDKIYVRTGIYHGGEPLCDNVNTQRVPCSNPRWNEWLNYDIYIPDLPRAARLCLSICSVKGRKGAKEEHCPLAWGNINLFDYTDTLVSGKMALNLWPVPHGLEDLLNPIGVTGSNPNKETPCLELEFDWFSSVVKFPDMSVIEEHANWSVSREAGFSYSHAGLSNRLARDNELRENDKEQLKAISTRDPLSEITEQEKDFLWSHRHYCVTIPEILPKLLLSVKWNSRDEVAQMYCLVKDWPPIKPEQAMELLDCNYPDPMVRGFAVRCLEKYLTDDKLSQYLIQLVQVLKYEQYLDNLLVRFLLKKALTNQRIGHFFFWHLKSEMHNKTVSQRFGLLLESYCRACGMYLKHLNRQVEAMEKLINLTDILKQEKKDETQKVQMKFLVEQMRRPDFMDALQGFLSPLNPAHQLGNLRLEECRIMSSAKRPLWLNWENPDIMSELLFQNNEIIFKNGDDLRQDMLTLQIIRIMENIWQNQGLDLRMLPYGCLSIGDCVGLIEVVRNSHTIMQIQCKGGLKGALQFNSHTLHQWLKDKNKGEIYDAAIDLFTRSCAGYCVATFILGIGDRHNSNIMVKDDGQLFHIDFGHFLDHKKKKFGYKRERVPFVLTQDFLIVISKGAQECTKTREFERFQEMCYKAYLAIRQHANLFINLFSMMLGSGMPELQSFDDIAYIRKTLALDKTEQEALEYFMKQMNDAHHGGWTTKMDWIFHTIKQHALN
Phosphatidylinositol 4-kinase beta (Homo sapiens), sequence (Q9UBF8 2-816 limits assumed): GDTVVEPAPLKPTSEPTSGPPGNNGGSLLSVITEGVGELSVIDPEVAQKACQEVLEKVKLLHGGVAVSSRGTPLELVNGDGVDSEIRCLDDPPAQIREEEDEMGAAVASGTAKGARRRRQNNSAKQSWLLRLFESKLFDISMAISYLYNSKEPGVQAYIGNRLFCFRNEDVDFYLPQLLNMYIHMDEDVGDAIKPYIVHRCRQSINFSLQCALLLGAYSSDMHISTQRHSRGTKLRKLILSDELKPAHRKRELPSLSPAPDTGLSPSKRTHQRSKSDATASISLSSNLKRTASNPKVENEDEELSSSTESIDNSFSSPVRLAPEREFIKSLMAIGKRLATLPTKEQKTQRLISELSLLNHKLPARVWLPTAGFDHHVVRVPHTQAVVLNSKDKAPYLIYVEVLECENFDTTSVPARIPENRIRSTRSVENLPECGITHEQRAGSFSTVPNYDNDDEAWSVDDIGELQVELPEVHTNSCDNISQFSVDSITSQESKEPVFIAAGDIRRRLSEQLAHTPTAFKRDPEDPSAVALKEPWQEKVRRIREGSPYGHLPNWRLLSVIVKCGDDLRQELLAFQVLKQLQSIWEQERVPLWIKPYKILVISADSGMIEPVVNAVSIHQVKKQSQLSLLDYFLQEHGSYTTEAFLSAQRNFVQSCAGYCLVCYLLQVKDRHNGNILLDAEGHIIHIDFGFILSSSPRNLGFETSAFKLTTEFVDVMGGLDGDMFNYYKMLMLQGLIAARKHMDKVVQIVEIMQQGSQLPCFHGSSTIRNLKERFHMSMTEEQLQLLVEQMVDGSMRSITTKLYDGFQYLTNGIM
SRSF protein kinase 1 (Homo sapiens), sequence (Q96SB4 whole entry, canonical isoform): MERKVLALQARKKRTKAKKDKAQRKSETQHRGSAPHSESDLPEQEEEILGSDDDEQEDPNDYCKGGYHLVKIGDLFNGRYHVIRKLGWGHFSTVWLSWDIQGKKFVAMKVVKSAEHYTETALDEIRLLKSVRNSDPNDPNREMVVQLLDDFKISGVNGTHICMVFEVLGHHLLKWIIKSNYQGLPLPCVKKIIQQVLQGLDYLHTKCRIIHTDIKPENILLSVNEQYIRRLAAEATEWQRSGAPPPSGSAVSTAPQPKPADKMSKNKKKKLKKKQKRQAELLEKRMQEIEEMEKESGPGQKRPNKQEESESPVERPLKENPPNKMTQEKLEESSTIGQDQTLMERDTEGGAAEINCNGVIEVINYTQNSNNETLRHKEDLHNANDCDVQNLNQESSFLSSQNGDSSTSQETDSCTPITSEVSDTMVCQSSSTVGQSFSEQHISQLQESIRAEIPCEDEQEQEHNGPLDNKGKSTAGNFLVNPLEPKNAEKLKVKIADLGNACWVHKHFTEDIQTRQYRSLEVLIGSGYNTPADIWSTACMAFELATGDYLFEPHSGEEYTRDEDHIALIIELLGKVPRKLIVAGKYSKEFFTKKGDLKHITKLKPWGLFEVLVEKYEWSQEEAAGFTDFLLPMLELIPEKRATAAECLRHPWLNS
Sphingosine kinase 1 (Homo sapiens), sequence (Q9NYA1 whole entry): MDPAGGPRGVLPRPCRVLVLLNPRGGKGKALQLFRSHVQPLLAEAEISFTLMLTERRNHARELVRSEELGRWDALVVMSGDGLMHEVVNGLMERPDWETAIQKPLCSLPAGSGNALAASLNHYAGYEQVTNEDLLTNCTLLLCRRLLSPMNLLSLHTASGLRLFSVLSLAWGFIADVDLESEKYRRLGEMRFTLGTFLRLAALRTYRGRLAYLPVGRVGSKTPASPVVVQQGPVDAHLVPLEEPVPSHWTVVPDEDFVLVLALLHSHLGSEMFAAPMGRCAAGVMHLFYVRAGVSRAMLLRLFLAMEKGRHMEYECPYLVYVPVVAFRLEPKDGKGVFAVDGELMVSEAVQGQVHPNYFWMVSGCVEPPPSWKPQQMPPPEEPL

| SMILES | inhibition [1] [%] | inhibition [2] [%] | inhibition [3] [%] | inhibition [4] [%] | inhibition [5] [%] | inhibition [6] [%] | inhibition [7] [%] | inhibition [8] [%] | inhibition [9] [%] | inhibition [10] [%] | inhibition [11] [%] | inhibition [12] [%] | inhibition [13] [%] | inhibition [14] [%] | inhibition [15] [%] | inhibition [16] [%] | inhibition [17] [%] | inhibition [18] [%] | inhibition [19] [%] | inhibition [20] [%] |
| --- | --- | --- | --- | --- | --- | --- | --- | --- | --- | --- | --- | --- | --- | --- | --- | --- | --- | --- | --- | --- |
| NS(=O)(=O)c1ccc(Nc2ncc(-c3ccccc3)o2)cc1 | 1.81 | -0.91 | 0.75 | 3.75 | 2.69 | 0.62 | 3.33 | -3.61 | 4.39 | 0.6 | 0 | -1.43 | -1.09 | 3.56 | 10.3 | 6.23 | 15.3 | 3.35 | 11.7 | 4.43 |
| COc1cccc(-c2c[nH]c3c(N/N=C/c4ccncc4)ncnc23)c1 | 14.7 | 0.71 | -1.68 | 1.14 | 4.14 | 0.94 | 3.3 | -3.02 | 0.08 | -4.21 | 0.2 | 1.73 | -1 | 8.8 | 43.7 | 9.76 | 9.01 | 2.82 | 1.73 | 2.96 |
| NS(=O)(=O)c1ccc(N/N=C2\C(=O)Nc3ccc4ncccc4c32)cc1 | 18.9 | -3.05 | -3.18 | 1.35 | 7.38 | 1.9 | 8.23 | 1.16 | 0.49 | -2.17 | -1.18 | 0.16 | 7.47 | 5.01 | 32.2 | 9.67 | 20 | 4.79 | 26 | 8.67 |
| O=C(O[C@H]1CN[C@H](C#Cc2cc3ncnc(Nc4ccc(Cc5ccccc5)cc4)c3s2)C1)N1CCOCC1 | 1.72 | -2.56 | -2.4 | 3.61 | 11.2 | 1.42 | 8.98 | 0.59 | -0.78 | 0.79 | -1.06 | -1.12 | -1.6 | 6.95 | 1.52 | 6.44 | 1.74 | 4 | 0.81 | 3.09 |
| CCN1CCC(CC(=O)Nc2n[nH]c3nnc(-c4cccc(F)c4F)cc23)CC1 | 1.97 | -2.57 | -3.98 | 3.38 | 2.58 | 2.16 | 1.94 | 2.58 | -1.91 | 0.09 | 1.84 | -1.05 | 0 | 5.23 | 2.82 | 4.71 | 0.12 | 5.28 | 3.6 | 4.71 |
| CCOc1ccc2c(-c3ccnc(Nc4cccc(C(F)(F)F)c4)n3)cnn2n1 | 0.81 | -3.06 | -3.22 | 2.25 | 3.21 | -0.36 | 0.32 | -2.42 | -0.91 | 0.68 | -1.13 | 2.38 | -1.13 | 5.72 | 7.82 | 11.5 | 6.76 | 4.08 | 3.66 | 8.35 |
| Fc1ccc(-c2nn3ncccc3c2-c2ccnc(Nc3ccc4c(c3)OCCO4)n2)cc1 | 4.06 | -3.43 | -6.44 | 3.44 | 6.99 | 3.64 | 9.87 | -5.48 | -0.74 | 1.29 | 0.16 | 0 | 0.35 | 2.03 | 0.07 | 9.88 | 7.87 | 5.46 | 4.62 | 5.66 |
